Data reported in PubChem BioAssay.
Several values for one entry are separate records, joined by “and”; a condition that tells them apart may be missing. Equal entries are not always repeated. For some of these results: Measured potencies and affinities stand elsewhere. Activity calls are given as the source filed them.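 The calls were made as follows, unless noted: active = thallium flux through the channel raised or lowered by more than 3 SD from vehicle-only wells, actives on both sides; inactive = the rest.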

What was measured:
[1] = polyglutamine-triggered caspase-3 activation inhibitors, cell-based (AID 1583); settings: polyglutamine-induced caspase-3 activation, cell assay; stronger effect = higher value;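 tested at 10 µM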
[2] = suppressors of polyQ aggregation in yeast, 75Q-TubU reporter (AID 1593); settings: Yeast 75Q polyglutamine aggregation reporter
[3] = rescue of polyQ-huntingtin neuronal dysfunction in worms, whole organism, C. elegans mechanosensory neurons, N-terminal huntingtin (AID 1599); settings: touch response, stronger effect = higher value
[4] = inhibitors of mitochondrial cytochrome c release, biochemical, purified mitochondria (AID 1603); settings: stronger effect = lower value;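 also: mouse liver mitochondria challenged with calcium chloride; signal normalized to the plate average as 100%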
[5] = inhibitors of polyQ protein aggregation (AID 1604); settings: polyglutamine-induced protein aggregation inhibition assay; stronger effect = higher value; tested at 2.5 µM
[6] = enhancers of glutamate uptake in motor neurons, MN-1 cell line (AID 1612); settings: MN-1 motor neuron cells, stronger effect = higher value;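 also: tested at 1 µM final; 0% = mean of DMSO vehicle wells on each plate; positive means more glutamate uptake than control and negative means less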
[7] = suppressors of polyglutamine aggregation in yeast, 75Q-TubH (AID 1616); settings: S. cerevisiae 75Q-TubH polyglutamine aggregation suppression; stronger effect = higher value
[8] = hESC survival regulators, cell-based (AID 493140; call rule not given here;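 also: cells exposed to compounds for four days before counting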); settings: human embryonic stem cell survival screen; stronger effect = higher value
[9] = tested on: Hepatitis C virus NS3 helicase; experiment: HCV NS3 helicase inhibitors, primary screen, biochemical, fluorescence polarization, LOPAC1280 library (AID 687035; in the data active = inhibition above about 37%); settings: Purified HCV NS3 helicase, Cy5-dT15 ssDNA binding fluorescence polarization; stronger effect = higher value; concentration not given here
[10] = Cy5 fluorescence interference with SSB-bound oligo, artefact control for HCV NS3 helicase inhibitor project, biochemical, NIH Clinical Collection, E. coli SSB (AID 743268; call rule not given here)
[11] = modulation of C. elegans fzo-1 (AID 1259413; call rule not given here;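 also: fzo-1 mutant C. elegans worms in liquid wells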); settings: C. elegans fzo-1 modulator screen, mean read-out; stronger effect = higher value
[12] = viability rescue of complex I mutant cybrids, primary screen, cell-based, galactose medium, ATP luminescence (AID 1645843;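 active = z-score of at least 1.8 in each of two replicates, scored against plate mean and spread of sample wells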;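 also: positive z means more ATP and so rescue of galactose-driven cybrid death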); settings: complex I mutant cybrid cells, 72 h, stronger effect = higher value
F380Y/beta1 = experiment: modulators of BK channel variants, profiling panel, selectivity assay, cell-based, U2OS BacMam, thallium flux, beta subunits (AID 1259406); settings: at 30 µM;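 also: initial slope of Thallos dye fluorescence rise after thallium is added; log ratio against the mean of 0.3% DMSO vehicle wells on the same plate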
F380Y/beta4 = experiment: as above; settings: at 30 µM
R275C = experiment: as above; settings: at 30 µM
R275C/beta1 = experiment: as above; settings: at 30 µM
R275C/beta2Delta = experiment: as above; settings: at 30 µM
R275C/beta4 = experiment: as above; settings: at 30 µM
R275C/Slo1WT/beta2 = experiment: as above; settings: at 30 µM
[13] = liver-stage malaria parasite growth inhibition, primary screen, cell-based, HepG2, luciferase luminescence, HepG2 viability (AID 624349; in the data active = parasite load remaining mostly below about 12%, no sharp cut-off; inactive = mostly above about 10%;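 also: 100% = mean of DMSO negative control wells on the same plate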); settings: P. berghei liver stage in HepG2, luciferase luminescence, concentration not given here; parasite load remaining: stronger effect = lower value; viability: measured here: HepG2 viability without parasites

CCCNC(C)C(=O)Nc1ccccc1C (centres undefined)
inhibition [1]: 1.52%
score [2]: 1.18
rescue above control [3]: -3.71
cytochrome c release ratio [4]: 0.7
inhibition of aggregation [5]: 74.9%
glutamate uptake change [6]: 3.66%
aggregation suppression score [7]: 1.11
survival [8]: 13.5 (inactive)
inhibition [9]: -1% (inactive)
fluorescence ratio [10]: 0.103 (active)
mean signal [11]: 270 (inactive)
z-score [12]: 0.075 (inactive) and 0.325 (inactive) and 0.175 (inactive)
log fold change Tl+ flux (F380Y/beta1): 0.00249 (inactive)
log fold change Tl+ flux (F380Y/beta4): 0.0146 (inactive)
log fold change Tl+ flux (R275C): -0.0216 (inactive)
log fold change Tl+ flux (R275C/beta1): -0.0631 (inactive)
log fold change Tl+ flux (R275C/beta2Delta): 0.0403 (inactive)
log fold change Tl+ flux (R275C/beta4): -0.00233 (inactive)
log fold change Tl+ flux (R275C/Slo1WT/beta2): 0.0338 (inactive)

Cc1ccc(S(=O)(=O)NC(=O)NN2CCCCCC2)cc1
inhibition [1]: -0.98%
score [2]: 1.2
rescue above control [3]: 1.05
cytochrome c release ratio [4]: 1.07
inhibition of aggregation [5]: 69.7%
glutamate uptake change [6]: 14.9%
aggregation suppression score [7]: 0.918
survival [8]: 3.17 (inactive)
inhibition [9]: -1% (inactive)
fluorescence ratio [10]: 1.04 (inactive)
mean signal [11]: 286 (inactive)
z-score [12]: 0.415 (inactive) and 0.635 (inactive) and 0.49 (inactive)
log fold change Tl+ flux (F380Y/beta1): 0.00805 (inactive)
log fold change Tl+ flux (F380Y/beta4): -0.0504 (inactive)
log fold change Tl+ flux (R275C): -0.0622 (inactive)
log fold change Tl+ flux (R275C/beta1): -0.00502 (inactive)
log fold change Tl+ flux (R275C/beta2Delta): -0.0116 (inactive)
log fold change Tl+ flux (R275C/beta4): 0.0645 (inactive)
log fold change Tl+ flux (R275C/Slo1WT/beta2): -0.0145 (inactive)

NCC(=O)CCC(=O)O
parasite load remaining [13]: 63.7% (inactive) and 161% (inactive) and 53.4% (inactive)
viability [13]: 95.6% and 83.2% and 165%
fluorescence ratio [10]: 1.05 (inactive)
mean signal [11]: 245 (inactive)
z-score [12]: 0.925 (inactive)
log fold change Tl+ flux (F380Y/beta1): -0.00533 (inactive)
log fold change Tl+ flux (F380Y/beta4): 0.0148 (inactive)
log fold change Tl+ flux (R275C): -0.000596 (inactive)
log fold change Tl+ flux (R275C/beta1): -0.0231 (inactive)
log fold change Tl+ flux (R275C/beta2Delta): -0.0499 (inactive)
log fold change Tl+ flux (R275C/beta4): -0.0959 (inactive)
log fold change Tl+ flux (R275C/Slo1WT/beta2): -0.117 (active)

CC[N+](C)(C)c1cccc(O)c1
inhibition [1]: 0.97%
score [2]: 1.45
rescue above control [3]: -4.06
cytochrome c release ratio [4]: 0.79
inhibition of aggregation [5]: 49.4%
glutamate uptake change [6]: -4.41%
aggregation suppression score [7]: 1.27
survival [8]: 20.2 (inactive)
inhibition [9]: -3% (inactive)
fluorescence ratio [10]: 1.03 (inactive)
mean signal [11]: 239 (inactive)
z-score [12]: 0.66 (inactive) and 0.015 (inactive)
log fold change Tl+ flux (F380Y/beta1): -0.0227 (inactive)
log fold change Tl+ flux (F380Y/beta4): 0.00778 (inactive)
log fold change Tl+ flux (R275C): 0.00231 (inactive)
log fold change Tl+ flux (R275C/beta1): -0.022 (inactive)
log fold change Tl+ flux (R275C/beta2Delta): 0.0107 (inactive)
log fold change Tl+ flux (R275C/beta4): -0.0318 (inactive)
log fold change Tl+ flux (R275C/Slo1WT/beta2): 0.00666 (inactive)

OC(CCN1CCCCC1)(c1ccccc1)C1CCCCC1 (centres undefined)
inhibition [1]: -21%
score [2]: 1.21
rescue above control [3]: 1.37
cytochrome c release ratio [4]: 1.32
inhibition of aggregation [5]: 88.9%
glutamate uptake change [6]: -20.9%
aggregation suppression score [7]: 1.42
survival [8]: 3.42 (inactive)
inhibition [9]: 0% (inactive)
fluorescence ratio [10]: 0.99 (inactive)
mean signal [11]: 211 (inactive)
z-score [12]: -0.545 (inactive) and -0.525 (inactive)
log fold change Tl+ flux (F380Y/beta1): 0.00768 (inactive)
log fold change Tl+ flux (F380Y/beta4): 0.0698 (inactive)
log fold change Tl+ flux (R275C): -0.119 (active)
log fold change Tl+ flux (R275C/beta1): 0.105 (inactive)
log fold change Tl+ flux (R275C/beta2Delta): -0.0882 (inactive)
log fold change Tl+ flux (R275C/beta4): 0.0638 (inactive)
log fold change Tl+ flux (R275C/Slo1WT/beta2): 0.0146 (inactive)

CN(C)CCCN1c2ccccc2CCc2ccccc21
inhibition [1]: -29.3%
score [2]: 1.28
rescue above control [3]: 5.01
cytochrome c release ratio [4]: 1.3
inhibition of aggregation [5]: 41%
glutamate uptake change [6]: 5.43%
aggregation suppression score [7]: 1.2
survival [8]: 8.08 (inactive)
inhibition [9]: -7% (inactive)
mean signal [11]: 235 (inactive)
z-score [12]: -0.9 (inactive) and -0.525 (inactive) and -0.59 (inactive)
log fold change Tl+ flux (F380Y/beta1): 0.0217 (inactive)
log fold change Tl+ flux (F380Y/beta4): 0.133 (active)
log fold change Tl+ flux (R275C): 0.0455 (inactive)
log fold change Tl+ flux (R275C/beta1): 0.104 (inactive)
log fold change Tl+ flux (R275C/beta2Delta): 0.158 (active)
log fold change Tl+ flux (R275C/beta4): 0.109 (inactive)
log fold change Tl+ flux (R275C/Slo1WT/beta2): 0.0178 (inactive)

CC(C)[N+](C)(CCOC(=O)C1c2ccccc2Oc2ccccc21)C(C)C
inhibition [1]: 8.5%
score [2]: 0.96
rescue above control [3]: 2.24
cytochrome c release ratio [4]: 0.77
inhibition of aggregation [5]: 58.5%
glutamate uptake change [6]: -0.12%
aggregation suppression score [7]: 1.09
survival [8]: 4.92 (inactive)
inhibition [9]: 0% (inactive)
fluorescence ratio [10]: 1.03 (inactive)
mean signal [11]: 251 (inactive)
z-score [12]: 0.295 (inactive) and 0.02 (inactive)
log fold change Tl+ flux (F380Y/beta1): -0.0699 (inactive)
log fold change Tl+ flux (F380Y/beta4): -0.0221 (inactive)
log fold change Tl+ flux (R275C): 0.0289 (inactive)
log fold change Tl+ flux (R275C/beta1): 0.0122 (inactive)
log fold change Tl+ flux (R275C/beta2Delta): -0.014 (inactive)
log fold change Tl+ flux (R275C/beta4): -0.0395 (inactive)
log fold change Tl+ flux (R275C/Slo1WT/beta2): -0.0246 (inactive)

CN(C)CC/C=C1\c2ccccc2COc2ccccc21
survival [8]: 18.8 (inactive)
parasite load remaining [13]: 66.1% (inactive) and 36% (inactive) and 100% (inactive)
viability [13]: 121% and 46.9% and 88.3%
inhibition [9]: -5% (inactive)
fluorescence ratio [10]: 0.98 (inactive)
mean signal [11]: 222 (inactive)
z-score [12]: -0.51 (inactive) and -1.11 (inactive)
log fold change Tl+ flux (F380Y/beta1): 0.078 (inactive)
log fold change Tl+ flux (F380Y/beta4): 0.0925 (inactive)
log fold change Tl+ flux (R275C): -0.0142 (inactive)
log fold change Tl+ flux (R275C/beta1): 0.119 (active)
log fold change Tl+ flux (R275C/beta2Delta): 0.0609 (inactive)
log fold change Tl+ flux (R275C/beta4): 0.0396 (inactive)
log fold change Tl+ flux (R275C/Slo1WT/beta2): -0.0225 (inactive)
